Test results taken from PubChem BioAssay (NCATS).
A number with no mark means an inactive call. Inconclusive results are not listed. Activity calls are given as the source filed them. Unless noted, calls come from the whole dose curve; as a rule, active = well fitted curve in either direction with a large enough effect (not every such curve was filed as active); inconclusive = small, poorly fitted or top-dose-only effect, or another doubt; inactive = flat fitted curve, though single readings scatter.

Tests used:
[1] = AP1 Signaling Pathway (AID 357); details: ME-180 AP-1-bla reporter, EGF-induced, beta-lactamase ratio, 5 h; at 7.69 µM (top of the series) unless noted;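 note: ME-180 reporter cells stimulated with EGF at its EC50 level; % is set by controls: 0 for no effect and ±100 for the full control effect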
Summary of the method: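 Modulation of EGF-driven AP-1 transcription was assessed with a beta-lactamase reporter in ME-180 cells. Compound and EC50 EGF were co-incubated 5 hours at 37 °C before 2.5-hour CCF4 loading at room temperature and dual-emission reading.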

[2] = molecular target: Cytochrome P450 1A2 (Homo sapiens) (UniProt P05177); assay: p450-cyp1a2 (AID 410; calls by dose curve; note: potency is the fitted concentration of half-maximal effect;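 for activity change, negative = inhibition: -100% = full effect of reference inhibitor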)
Cytochrome P450 1A2 (Homo sapiens), sequence (P05177 whole entry, looked up): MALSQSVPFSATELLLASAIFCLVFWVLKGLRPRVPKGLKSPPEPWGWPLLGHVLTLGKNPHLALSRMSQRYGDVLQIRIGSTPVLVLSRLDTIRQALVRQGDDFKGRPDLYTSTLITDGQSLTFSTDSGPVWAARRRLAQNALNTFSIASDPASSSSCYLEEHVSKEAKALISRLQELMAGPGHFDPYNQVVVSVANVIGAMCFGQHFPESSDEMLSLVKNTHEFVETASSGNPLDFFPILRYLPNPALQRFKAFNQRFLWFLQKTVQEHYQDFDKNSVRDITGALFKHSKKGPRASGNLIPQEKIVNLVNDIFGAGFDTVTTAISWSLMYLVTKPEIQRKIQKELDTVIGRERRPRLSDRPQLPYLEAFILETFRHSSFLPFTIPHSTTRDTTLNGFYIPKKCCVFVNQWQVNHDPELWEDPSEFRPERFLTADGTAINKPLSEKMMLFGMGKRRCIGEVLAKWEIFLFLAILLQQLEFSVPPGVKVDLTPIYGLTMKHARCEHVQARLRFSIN
Summary of the method: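 Luminescent demethylation readout: Luciferin-ME (100uM, equal to Km) turned over by 20nM CYP1A2 for 60 min at room temperature after NADPH regeneration addition, following 10 min compound preincubation. Normalization used 57 uM furafylline as full inhibition.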

[3] = NFAT Signaling Pathway (AID 444); details: Jurkat NFAT-bla M1, carbachol, beta-lactamase ratio, 5 h; at 7.69 µM (top of the series) unless noted;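 note: carbachol stimulus at about its EC50 of 1 µM final; % is set by controls: 0 for no effect and ±100 for the full control effect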
Summary of the method: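 Read-out: CCF4 FRET ratio (460 nm/530 nm) after 1 h RT dye loading, used for %activity and AC50 from titration series. Cells: Jurkat NFAT-β-lactamase/M1 line, treated with compound plus 1 uM carbachol for 5 h, 37 °C.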

[4] = Stat Signaling Pathway (AID 446); details: ME-180 (cervical carcinoma) SIE beta-lactamase reporter, IL-6 stimulated, 5 h; at 7.69 µM (top of the series) unless noted;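 note: ME-180 cervical cancer cells given 40 pM IL-6 alongside compound; SIE-controlled beta-lactamase reporter measured as 460/530 nm FRET emission ratio; % is set by controls: 0 for no effect and ±100 for the full control effect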
Summary of the method: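 FRET read-out (405 nm excitation, 460/530 nm emission) of a beta-lactamase reporter under a STAT-inducible element in ME-180 cervical carcinoma cells. Cells with compound receive 40 pM IL-6 for 5 h. Values are normalised to AC90 stimulation and AC90 JAK-inhibitor controls.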

[5] = molecular target: Glucocorticoid receptor (Homo sapiens) (UniProt P04150); assay: GR-GFP Redistribution (AID 450;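 active = compounds whose dose series gives a full or clear partial fitted curve of increased nuclear translocation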; note: potency is the fitted concentration of half-maximal effect); details: U2OS GR-GFP nuclear translocation, laser cytometry, 2 h
Glucocorticoid receptor (Homo sapiens), sequence (P04150 whole entry, looked up, the tested form may be a part): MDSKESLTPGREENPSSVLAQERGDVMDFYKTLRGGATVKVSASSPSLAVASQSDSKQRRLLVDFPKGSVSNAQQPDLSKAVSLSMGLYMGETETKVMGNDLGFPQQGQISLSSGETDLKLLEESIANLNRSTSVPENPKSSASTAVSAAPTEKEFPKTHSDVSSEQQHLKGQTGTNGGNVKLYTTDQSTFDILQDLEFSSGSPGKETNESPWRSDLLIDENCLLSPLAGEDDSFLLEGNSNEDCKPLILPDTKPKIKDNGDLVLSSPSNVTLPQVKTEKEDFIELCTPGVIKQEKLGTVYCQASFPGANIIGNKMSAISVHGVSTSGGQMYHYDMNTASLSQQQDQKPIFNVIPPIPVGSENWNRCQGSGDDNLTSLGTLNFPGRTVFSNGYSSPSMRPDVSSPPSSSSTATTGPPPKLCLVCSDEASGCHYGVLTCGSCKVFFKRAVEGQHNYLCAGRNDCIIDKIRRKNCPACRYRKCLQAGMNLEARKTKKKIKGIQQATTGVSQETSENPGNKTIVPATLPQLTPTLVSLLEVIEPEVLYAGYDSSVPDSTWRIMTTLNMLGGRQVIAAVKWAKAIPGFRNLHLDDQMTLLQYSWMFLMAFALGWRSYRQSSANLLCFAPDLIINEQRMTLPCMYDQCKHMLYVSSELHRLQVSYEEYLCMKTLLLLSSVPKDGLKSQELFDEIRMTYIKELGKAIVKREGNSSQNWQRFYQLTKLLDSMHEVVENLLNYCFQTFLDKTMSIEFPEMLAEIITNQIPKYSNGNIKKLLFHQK

[6] = molecular target: Glucocorticoid receptor (Homo sapiens) (UniProt P04150); assay: GR-EFC Redistribution (AID 451; calls by dose curve; note: potency is the fitted concentration of half-maximal effect); details: CHO-K1 GR-EFC translocation, beta-gal luminescence, 2 h
Summary of the method: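 Translocation of GR-ED fusion to nuclear EA restores b-gal, read by luminescence after 1 h room-temperature detection. Engineered CHO-K1 biosensor cells, 1,000/well, exposed 2 h at 37 C to titrations up to 46 uM final.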

[7] = molecular target: Mitogen-activated protein kinase 10 (Mus musculus) (UniProt Q61831); assay: JNK3 AlphaScreen Assay (AID 530);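 note: kinase came from lysate of stimulated human HepG2 cells; signal reports phosphorylation of biotinylated GST-cJun 1-79 at Ser73 with 10 µM ATP; % is set by controls: 0 for no effect and ±100 for the full control effect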
Summary of the method: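 qHTS titrations with 15 min compound pre-incubation before adding ATP (10 uM final). Read-out: AlphaScreen of Ser73-phosphorylated biotin-GST-cJun using HepG2 lysate JNK3 activated by IL-1β and TNFα.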

[8] = molecular target: 3',5'-cyclic-AMP phosphodiesterase 4B (Homo sapiens) (UniProt Q07343); assay: qHTS Assay for Inhibitors of PDE-IV (AID 607; active = well fitted activation curve with a large enough effect in the main read-out, with a control signal flat, not every such curve was filed as active; note: % of control where 0% means no effect)
3',5'-cyclic-AMP phosphodiesterase 4B (Homo sapiens), sequence (Q07343 whole entry, looked up): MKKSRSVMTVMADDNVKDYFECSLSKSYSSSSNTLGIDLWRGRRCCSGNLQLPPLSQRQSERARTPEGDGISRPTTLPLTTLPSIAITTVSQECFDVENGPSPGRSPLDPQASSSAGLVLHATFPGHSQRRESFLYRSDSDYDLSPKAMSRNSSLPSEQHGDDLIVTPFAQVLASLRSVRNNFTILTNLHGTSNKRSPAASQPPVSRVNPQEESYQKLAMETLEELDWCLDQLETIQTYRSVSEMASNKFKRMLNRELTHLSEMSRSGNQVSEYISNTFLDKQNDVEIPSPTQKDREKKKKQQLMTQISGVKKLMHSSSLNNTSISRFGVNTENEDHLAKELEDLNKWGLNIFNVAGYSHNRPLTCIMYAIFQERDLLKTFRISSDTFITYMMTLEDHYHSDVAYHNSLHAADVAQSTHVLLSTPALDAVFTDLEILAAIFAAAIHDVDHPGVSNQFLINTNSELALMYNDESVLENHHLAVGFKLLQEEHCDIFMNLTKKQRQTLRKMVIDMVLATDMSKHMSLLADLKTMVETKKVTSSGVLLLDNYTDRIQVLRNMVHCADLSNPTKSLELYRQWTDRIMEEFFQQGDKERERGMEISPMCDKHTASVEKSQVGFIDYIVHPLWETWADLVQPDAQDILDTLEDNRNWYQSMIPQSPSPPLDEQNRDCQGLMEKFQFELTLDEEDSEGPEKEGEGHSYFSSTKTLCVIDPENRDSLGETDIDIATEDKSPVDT
Summary of the method: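 Cell-based read-out of cAMP via a modified cyclic nucleotide-gated channel and membrane potential dye (535/590 nm) in HEK293 cells expressing PDE4 endogenously. Compounds tested up to 22.9 uM final; 100 uM RO 20-1724 reference.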

[9] = molecular target: Cytochrome P450 3A4 (Homo sapiens) (UniProt P08684); assay: qHTS Assay for Activators of Cytochrome P450 3A4 (AID 885; active = well fitted curve in the direction sought with a large enough effect; an effect the other way counts as inactive or inconclusive; note: nearly all actives have a fitted effect of over 65% in size; note: potency is the fitted concentration of half-maximal effect)
Cytochrome P450 3A4 (Homo sapiens), sequence (P08684 whole entry, looked up): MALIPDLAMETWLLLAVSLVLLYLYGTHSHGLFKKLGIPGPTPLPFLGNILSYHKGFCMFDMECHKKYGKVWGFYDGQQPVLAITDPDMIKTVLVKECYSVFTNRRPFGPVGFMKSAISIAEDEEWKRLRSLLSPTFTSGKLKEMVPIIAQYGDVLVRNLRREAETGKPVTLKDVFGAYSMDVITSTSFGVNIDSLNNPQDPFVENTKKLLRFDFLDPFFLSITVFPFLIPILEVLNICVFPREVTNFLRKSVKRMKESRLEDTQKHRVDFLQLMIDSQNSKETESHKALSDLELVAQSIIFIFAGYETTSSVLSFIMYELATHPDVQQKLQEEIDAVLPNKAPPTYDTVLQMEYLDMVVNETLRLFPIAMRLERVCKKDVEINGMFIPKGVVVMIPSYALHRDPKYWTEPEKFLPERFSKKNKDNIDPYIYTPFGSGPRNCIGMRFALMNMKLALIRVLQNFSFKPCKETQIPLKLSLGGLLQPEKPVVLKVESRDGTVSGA
Summary of the method: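 Luminescent readout of luciferin formed from 25 uM Luciferin-PPXE (KM level) by 20 nM CYP3A4 in 200 mM KPO4, with 60 min NADPH-driven reaction at room temperature after 10 min compound exposure. Ketoconazole (57 uM) defined 100% inhibition.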

[10] = molecular target: Ubiquitin carboxyl-terminal hydrolase 1 (Homo sapiens) (UniProt O94782); assay: Inhibitors of USP1/UAF1: Pilot qHTS (AID 504865; active = well fitted curve in the direction sought with a large enough effect; an effect the other way counts as inactive or inconclusive; note: nearly all actives have a fitted effect of over 35% in size; note: potency is the fitted concentration of half-maximal effect)
Ubiquitin carboxyl-terminal hydrolase 1 (Homo sapiens), sequence (O94782 whole entry, looked up): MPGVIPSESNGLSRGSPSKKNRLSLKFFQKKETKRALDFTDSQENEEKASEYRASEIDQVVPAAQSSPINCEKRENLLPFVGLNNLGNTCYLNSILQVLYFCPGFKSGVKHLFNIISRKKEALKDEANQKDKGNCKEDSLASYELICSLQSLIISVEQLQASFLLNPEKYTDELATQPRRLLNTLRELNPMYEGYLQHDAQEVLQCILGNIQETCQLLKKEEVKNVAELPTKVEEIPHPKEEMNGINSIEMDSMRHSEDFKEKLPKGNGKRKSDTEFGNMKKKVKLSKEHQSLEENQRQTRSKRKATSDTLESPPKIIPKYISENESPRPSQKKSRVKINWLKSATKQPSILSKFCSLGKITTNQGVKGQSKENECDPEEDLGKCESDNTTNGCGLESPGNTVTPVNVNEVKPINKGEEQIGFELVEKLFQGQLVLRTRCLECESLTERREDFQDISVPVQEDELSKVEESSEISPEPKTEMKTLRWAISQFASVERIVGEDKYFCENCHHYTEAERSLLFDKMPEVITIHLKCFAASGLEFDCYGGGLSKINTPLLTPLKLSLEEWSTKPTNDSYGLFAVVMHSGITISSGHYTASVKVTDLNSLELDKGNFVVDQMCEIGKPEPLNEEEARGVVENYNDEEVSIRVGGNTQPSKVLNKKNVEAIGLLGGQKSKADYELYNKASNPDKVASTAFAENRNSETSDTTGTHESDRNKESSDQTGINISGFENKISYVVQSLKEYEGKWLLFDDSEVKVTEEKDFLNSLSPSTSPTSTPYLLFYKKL
Summary of the method: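 Kinetic fluorescence assay: 1nM USP1/UAF1, 15 min compound preincubation, then 150nM Ub-Rho; 480/540 nm.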

| Structure (SMILES) | activity change, negative = inhibition [1] [%] | Potency [2] | activity change, negative = inhibition [3] [%] | activity, negative = inhibition [4] [%] | Potency [5] [µM] | Potency [6] [µM] | Potency [7] | Potency [8] | Potency [9] | Potency [10] |
| --- | --- | --- | --- | --- | --- | --- | --- | --- | --- | --- |
| CNc1ccnc(-c2ccccc2C)n1 | 0.123 | 5.01 µM (active) | 13 | 6.43 | > 46 | > 46 | inactive | inactive | inactive | inactive |
| O=C(c1cccc(F)c1)N1CCC2(CC1)CCN(c1ccc(-c3ccccc3)cc1)CC2 | 4.61 | – | 0.978 | -7.26 | – | > 46 | inactive | inactive | 12.6 µM (active) | – |
| CN1CCN(c2ncc3nc(-c4cccc(C#N)c4)c(=O)n(CCC#N)c3n2)CC1 | -12.4 | inactive | 17.8 | 19.4 | > 9.22 | > 46 | inactive | inactive | – | inactive |
| Cc1nc2cnc(Oc3ccccc3)nc2n(C2CC2)c1=O | -5.18 | 10 µM (active) | -1.18 | -14.1 | > 9.22 | > 46 | inactive | inactive | inactive | inactive |
| COc1cccc(Nc2ncc3ncc(=O)n(Cc4cccs4)c3n2)c1 | – | 1.58 µM (active) | – | – | > 9.22 | > 46 | inactive | – | – | inactive |
| N#Cc1cccc(NC(=O)N2CC[C@@]3(CCCN(C(=O)c4cccc(F)c4)C3)C2)c1 | -20.8 | – | – | -2.81 | – | > 46 | inactive | inactive | inactive | – |
| O=c1c(-c2cccs2)nc2cnc(N3CCNCC3)nc2n1Cc1cccs1 | – | 3.98 µM (active) | – | – | > 9.22 | > 46 | inactive | inactive | inactive | 28.2 µM (active) |
| Cc1noc(C)c1-c1ccc2ncnc(Nc3ccccc3)c2c1 | -6.37 | – | – | – | > 46 | > 46 | inactive | inactive | – | inactive |
| COC(=O)N1CCC2(CCCN(c3ncccn3)C2)CC1 | -15 | – | 6.41 | 1.72 | – | > 46 | inactive | inactive | – | – |
| N#Cc1cccc(-c2nc(NCc3cccs3)c3ccccc3n2)c1 | -7.71 | 0.316 µM (active) | -16.7 | -29.9 | > 46 | > 46 | inactive | – | inactive | – |
| COc1ccccc1-c1cc(N(C)Cc2ccco2)ncn1 | 28.4 | – | -15.8 | 5.75 | > 46 | > 46 | inactive | inactive | – | inactive |
| Cc1cnc(CNc2cc(-c3ccc4c(c3)OCO4)ncn2)cn1 | -3.49 | – | 7.15 | -3.34 | > 46 | > 46 | inactive | inactive | – | inactive |
| O=C(c1ccco1)N1CCC2(CCCN(c3ccccn3)C2)CC1 | -0.937 | 10 µM (active) | – | -3.59 | – | > 46 | inactive | inactive | inactive | – |
